Reference: PubChem BioAssay
Values joined by “and” are separate entries in the source; they are usually repeats but may differ in a detail not shown here. Equal entries are not always repeated. Records with an inconclusive call do not appear. Active and inactive are the calls of the source. Rule as the data show it, unless noted: active = inhibition above about 80%; inactive = the rest.

Key:
[1] = biological target: Mitogen-activated protein kinase 7 (Homo sapiens) (UniProt Q13164); experiment: ERK5 transactivation activators in reporter cells, primary screen, cell-based, HTS (AID 1508626;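 active = luciferase signal above three times the same-plate solvent-only control wells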;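 also: luciferase driven by Gal4-ERK5 fusion binding five Gal4 sites before minimal TATA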); details: HeLa Gal4-ERK5 transactivation, 18 h, at 5 µM, stronger effect = higher value
[2] = circadian clock period modulators, cell-based, LOPAC library, luminescence reporter (AID 2774; call rule not given here;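 also: values are relative to mean of DMSO wells on each plate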); details: circadian reporter cells, at 7 µM, actives lie on both sides
[3] = hESC survival regulators, cell-based (AID 493140; call rule not given here;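 also: cells exposed to compounds for four days before counting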); details: human embryonic stem cell survival screen; stronger effect = higher value
[4] = test system: Hepatitis C virus NS3 helicase; experiment: HCV NS3 helicase inhibitors, primary screen, biochemical, fluorescence polarization, LOPAC1280 library (AID 687035; in the data active = inhibition above about 37%); details: Purified HCV NS3 helicase, Cy5-dT15 ssDNA binding fluorescence polarization; stronger effect = higher value; concentration not given here
[5] = Cy5 fluorescence quenching or enhancement artefacts, artefact control for HCV NS3 helicase inhibitor project, biochemical, LOPAC1280 (AID 687037; call rule not given here); details: Cy5-DNA-NS3h complex fluorescence interference counterscreen
[6] = growth inhibition of DIPG glioma cells, dose response, cell-based, JHH-DIPG-1, MIPE4.0, CellTiter-Glo, qHTS (AID 1347062; cut-off not given, nearly all actives have AC50 up to about 27 µM;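 as to AC50: cells exposed to compound for two days before readout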); details: JHH-DIPG-1 viability, CellTiter-Glo ATP luminescence
[7] = growth inhibition of DIPG glioma cells, dose response, cell-based, SU-DIPG-IV, MIPE4.0, CellTiter-Glo, qHTS (AID 1347063; cut-off not given, nearly all actives have AC50 up to about 30 µM;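 also: compound exposure lasted 48 hours before the viability readout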); details: SU-DIPG-IV viability, CellTiter-Glo ATP luminescence
[8] = growth inhibition of DIPG glioma cells, dose response, cell-based, SU-DIPG-XIII, MIPE5.0, CellTiter-Glo, qHTS (AID 1347064; cut-off not given, nearly all actives have AC50 up to about 23 µM;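 also: cells exposed to compound for 48 hours before the viability read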); details: SU-DIPG-XIII viability, CellTiter-Glo ATP luminescence
[9] = viability loss in pontine glioma line – cell-based, SU-DIPG-XXV, MIPE5.0, CellTiter-Glo, qHTS, dose response (AID 1347065; cut-off not given, nearly all actives have AC50 up to about 26 µM;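 also: cells exposed to compound for 48 hours before ATP readout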); details: CellTiter-Glo ATP luminescence
[10] = JHH-DIPG-1 glioma cell viability, MIPE5.0 library, CellTiter-Glo luminescence, qHTS (AID 1347067; cut-off not given, nearly all actives have AC50 up to about 26 µM;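 also: cells exposed to compound for 48 hours before readout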); details: JHH-DIPG-1 glioma viability, CellTiter-Glo ATP luminescence
[11] = modifiers of HSF1 nuclear foci, imaging, Selleck Cancer Library (AID 1347162; in the data active = plate-normalised HSF1 focus index below about 0.46); details: human cells, at 10 µM; SSMD: measured here: HSF1 foci SSMD mean; cell count: measured here: cell number; plate-normalised HSF1 focus index: stronger effect = lower value
[12] = phospholipid biosynthesis inhibitors in animal cells, primary screen, cell-based, LOPAC library, screen 4 (AID 1347384; call rule not given here); details: phospholipid biosynthesis inhibition screen, at 10 µM
[13] = LFS_MB_P medulloblastoma growth inhibition, cell-based, chromothripsis tumors, cisplatin or BGB combos (AID 1671449); details: LFS_MB_P medulloblastoma cells;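 also: cells exposed for 96 hours; 0% = vehicle DMSO and 100% = killing by high DMSO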
[14] = HDN33 neuroblastoma growth inhibition, cell-based, chromothripsis tumors, cisplatin or BGB combos (AID 1671450); details: HDN33 neuroblastoma cells, stronger effect = higher value;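 also: cells exposed to compound for four days; 0% = vehicle DMSO and 100% = cell killing by high DMSO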
[15] = ICB984 medulloblastoma cell growth inhibition, synergistic combos for chromothripsis tumors, cisplatin or BGB combos (AID 1671451; call rule not given here;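 also: cells exposed for 96 hours before readout; 0% = vehicle DMSO and 100% = killing by high DMSO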); details: ICB984 medulloblastoma cells, drug combinations, stronger effect = higher value
[16] = HTB85 osteosarcoma cell growth inhibition, synergistic combos for chromothripsis tumors, BGB or cisplatin IC20 combos (AID 1671453); details: HTB85 osteosarcoma cells, drug combinations, stronger effect = higher value;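 also: cells exposed for 96 hours before readout; 0% = vehicle DMSO and 100% = high DMSO killing control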
[17] = MDA-MB-436 breast carcinoma cell growth inhibition, synergistic combos for chromothripsis tumors, BGB or cisplatin combos (AID 1671458; call rule not given here;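 also: cells exposed for 96 hours; 0% = vehicle DMSO and 100% = killing by high DMSO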); details: MDA-MB-436 breast carcinoma growth inhibition, drug combinations, stronger effect = higher value
[18] = growth inhibition of BT084 medulloblastoma cells, cell-based, ICGC_MB145, cisplatin and BGB IC40 combos (AID 1671461); details: drug combinations, stronger effect = higher value;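 also: cells exposed to drugs for 96 hours; 0% = vehicle DMSO and 100% = high DMSO full killing control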
[19] = growth inhibition of RCMB18 medulloblastoma cells, cell-based, cisplatin and BGB IC40 combos (AID 1671462); details: stronger effect = higher value;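 also: cells exposed to compound for four days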
[20] = growth inhibition of CRL1545 osteosarcoma cells, cell-based, cisplatin and BGB IC20 combos (AID 1671464); details: stronger effect = higher value;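 also: cells exposed to compound for 96 hours before readout; 0% = vehicle DMSO and 100% = high DMSO killing control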
[21] = measured here: with BGB IC20 combination, at 0.5 µM
[22] = measured here: with cisplatin IC20 combination, at 0.5 µM

Mitogen-activated protein kinase 7 (Homo sapiens), sequence (Q13164 whole entry, looked up, the tested form may be a part): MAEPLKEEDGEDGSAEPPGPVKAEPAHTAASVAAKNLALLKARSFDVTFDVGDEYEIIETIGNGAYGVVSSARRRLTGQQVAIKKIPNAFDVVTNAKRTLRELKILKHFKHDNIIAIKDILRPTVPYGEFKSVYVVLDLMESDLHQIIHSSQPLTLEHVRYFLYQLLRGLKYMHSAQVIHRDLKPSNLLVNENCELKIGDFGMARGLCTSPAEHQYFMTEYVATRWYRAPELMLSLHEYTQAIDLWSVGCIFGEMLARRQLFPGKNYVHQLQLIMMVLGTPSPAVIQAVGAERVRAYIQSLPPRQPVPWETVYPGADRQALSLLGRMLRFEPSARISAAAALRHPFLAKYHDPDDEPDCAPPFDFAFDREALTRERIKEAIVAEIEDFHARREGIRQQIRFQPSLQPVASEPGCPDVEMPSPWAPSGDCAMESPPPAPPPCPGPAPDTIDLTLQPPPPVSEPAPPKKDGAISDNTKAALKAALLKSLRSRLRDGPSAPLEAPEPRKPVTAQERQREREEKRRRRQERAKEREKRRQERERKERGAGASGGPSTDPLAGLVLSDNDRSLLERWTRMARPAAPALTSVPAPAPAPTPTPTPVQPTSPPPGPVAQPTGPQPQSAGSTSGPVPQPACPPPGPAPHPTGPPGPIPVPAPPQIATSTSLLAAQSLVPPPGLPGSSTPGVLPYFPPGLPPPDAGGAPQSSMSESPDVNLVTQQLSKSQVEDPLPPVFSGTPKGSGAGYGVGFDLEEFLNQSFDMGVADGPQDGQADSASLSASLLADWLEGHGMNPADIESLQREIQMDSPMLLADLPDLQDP

CNCc1ccccc1
luciferase signal [1]: 56 AU (inactive)

CC1(C)[C@@H]2CC[C@@]1(C)C(=O)C2
luciferase signal [1]: 52 AU (inactive)

CC1=C(/C=C/C(C)=C/C=C/C(C)=C/C(=O)Nc2ccc(O)cc2)C(C)(C)CCC1
period change [2]: -0.145 h (inactive) | survival [3]: 116 (inactive) | inhibition [4]: -3% (inactive) | fluorescence ratio (interference) [5]: 1 (inactive) | AC50 [6]: 2.7 µM (active) | AC50 [7]: 4.81 µM (active) | AC50 [8]: 16.6 µM (active) | AC50 [9]: 14.8 µM (active) | AC50 [10]: 20.9 µM (active) | SSMD [11]: -4.16 | cell count [11]: 7280 | plate-normalised HSF1 focus index [11]: 0.851 (inactive) | outcome [12]: active

O=C1OC2(c3ccc(O)cc3Oc3cc(O)ccc32)c2ccccc21
luciferase signal [1]: 52 AU (inactive)

CC(O)(P(=O)(O)O)P(=O)(O)O
survival [3]: 4.67 (inactive) | luciferase signal [1]: 48 AU (inactive)

OCCc1ccccc1
luciferase signal [1]: 108 AU (inactive)

COc1cc(N)c(Cl)cc1C(=O)NC1CCN(CCCOc2ccc(F)cc2)CC1OC (centres undefined)
survival [3]: 0.75 (inactive)

CC1=C(C/C=C(\C)CCC[C@H](C)CCC[C@H](C)CCCC(C)C)C(=O)c2ccccc2C1=O
luciferase signal [1]: 156 AU (inactive)

O=C(OOC(=O)c1ccccc1)c1ccccc1
luciferase signal [1]: 104 AU (inactive)

CCOC(=O)c1ccc(O)cc1
luciferase signal [1]: 64 AU (inactive)

Nc1nc(Cl)nc2c1ncn2[C@@H]1O[C@H](CO)[C@@H](O)[C@@H]1F
outcome [6]: inactive | AC50 [7]: 0.0332 µM (active) | SSMD [11]: -4.45 | cell count [11]: 7490 | plate-normalised HSF1 focus index [11]: 0.84 (inactive) | inhibition ([13]; at 0.5 µM, stronger effect = higher value): -3.9% (inactive) and -14.3% (inactive) | inhibition ([13]; measured here: combination with BGB IC20, at 0.005 µM): -8.83% and 6.96% | inhibition ([13]; measured here: combination with BGB IC40, at 0.005 µM): -20.3% and 1.78% | inhibition ([13]; measured here: combination with BGB IC40, at 0.05 µM): -15.7% and -36.2% | inhibition ([13]; measured here: combination with cisplatin, at 0.5 µM, stronger effect = higher value): -5.98% and 57.4% | inhibition ([13]; measured here: combination with cisplatin, at 5 µM, stronger effect = higher value): 71.4% and 96.1% | inhibition ([14]; BGB combo, at 5 µM): 93.3% and 87.1% | inhibition ([14]; at 0.5 µM): 73.2% (inactive) and 66.1% (inactive) | inhibition ([14]; cisplatin combo, at 5 µM): 95.5% and 89.7% | inhibition [14, 21]: 77.5% and 72.5% | inhibition [14, 22]: 73.9% and 60.5% | inhibition ([14]; single agent, at 5 µM): 90.8% and 89.8% | inhibition ([15]; BGB IC20 combo, at 0.005 µM): -17.9% and 1.1% | inhibition ([15]; BGB IC40 combo, at 0.005 µM): -37% and -3.72% | inhibition ([15]; BGB IC40 combo, at 0.05 µM): 35.1% and 25% | inhibition ([15]; at 0.5 µM): -24.6% (inactive) and -23.6% (inactive) | inhibition ([15]; cisplatin combo, at 0.05 µM): 35.1% and 22.3% | inhibition ([15]; cisplatin combo, at 0.5 µM): -35.6% and 1.18% | inhibition ([15]; cisplatin combo, at 5 µM): 0.299% and -46.4% | inhibition ([15]; measured here: 5 uM single agent, at 5 µM): -18.8% and -11.5% | inhibition ([16]; at 0.5 µM): 75.4% (inactive) and 77.9% (inactive) | inhibition ([16]; measured here: with BGB IC20, at 0.5 µM): 66.7% and 73.9% | inhibition ([16]; measured here: with BGB IC20, at 5 µM): 95.1% and 90.7% | inhibition ([16]; measured here: with cisplatin IC20, at 0.5 µM): 78% and 76.7% | inhibition ([16]; measured here: with cisplatin IC20, at 5 µM): 97.1% and 95.9% | inhibition ([16]; single agent, at 5 µM): 96.4% | inhibition ([17]; at 0.5 µM): 45.3% (inactive) and 53.2% (inactive) | inhibition ([17]; measured here: BGB combination, at 0.5 µM): 39.5% and 52% | inhibition ([17]; measured here: BGB combination, at 5 µM): 65.6% and 67.5% | inhibition ([17]; measured here: cisplatin combination, at 0.5 µM): 40.6% and 46.8% | inhibition ([17]; measured here: cisplatin combination, at 5 µM): 87% and 90.6% | inhibition ([18]; at 0.5 µM): 25.8% (inactive) and 24.8% (inactive) | inhibition ([18]; cisplatin combination, at 0.5 µM): 61.9% and 62.5% | inhibition ([18]; cisplatin combination, at 5 µM): 70.1% and 80% | inhibition ([18]; measured here: BGB IC40 combination 0.05 uM, at 0.05 µM): -13.2% and 17.9% | inhibition ([18]; single agent, at 5 µM): -3.16% and -6.18% | inhibition ([19]; at 0.5 µM): 16.9% (inactive) and 18.5% (inactive) | inhibition ([19]; cisplatin combo, at 5 µM): 84.3% and 94.2% | inhibition ([19]; measured here: BGB IC40 combination, at 0.05 µM): -16.1% and -7.68% | inhibition ([19]; measured here: combination with cisplatin, at 0.5 µM): 83.1% and 66% | inhibition ([19]; single agent, at 5 µM): 9.06% and 45.4% | inhibition ([20]; at 0.5 µM): 7.42% (inactive) and 10.4% (inactive) | inhibition [20, 21]: 24% and 34.6% | inhibition [20, 22]: -0.869% and -3.42% | inhibition ([20]; single agent, at 0.05 µM): 30.6% and -23.9% | inhibition ([20]; single agent, at 5 µM): 97.1% and 92.1%
